Measured values: the supplement of paper PMC13380429

Test system: Vero E6 infected with SARS-CoV-2
Experiment: inhibition of SARS-CoV-2 cytopathic effect; higher = more antiviral protection, active = above 15
Conditions: 48 h

Measured: inhibition of SARS-CoV-2 cytopathic effect

CC(C(=O)O)c1ccc(C(=O)c2cccs2)cc1 (stereo not given) [suprofen]
inactive: 1 nM 2.14% | 8.33 nM 0.24% | 100 nM -0.86% | 833.33 nM -2.28% | 10000 nM -2.92%

N=C(N)NCc1cccc(I)c1 [iobenguane]
inactive: 1 nM -1.82% | 8.33 nM -0.29% | 100 nM 1.79% | 833.33 nM 2.26% | 10000 nM 6.21%

Cc1cc(C(C)(C)CC(C)(C)C)ccc1OCCOCC[N+](C)(C)Cc1ccccc1 [methylbenzethonium-chloride]
inactive: 1 nM -1.31% | 8.33 nM -1.52% | 100 nM -3.07% | 833.33 nM -0.46% | 10000 nM -4.8%

CSc1nc(NC2CCCC2)c([N+](=O)[O-])c(NC2CCCC2)n1
inactive: 1 nM -0.65% | 8.33 nM -0.38% | 100 nM 1.31% | 833.33 nM -0.4% | 10000 nM -0.11%

COC(=O)C1=C(C)NC(C)=C(C(=O)OCCN(C)Cc2ccccc2)C1c1cccc([N+](=O)[O-])c1 (stereo not given) [nicardipine]
inactive: 1 nM 0.9% | 8.33 nM 0.28% | 100 nM 0.23% | 833.33 nM -0.11% | 10000 nM -1.36%

CCc1cn([C@H]2C[C@H](O)[C@@H](CO)O2)c(=O)[nH]c1=O [edoxudine]
inactive: 1 nM 2.72% | 8.33 nM 2.12% | 100 nM 0.77% | 833.33 nM 1.82% | 10000 nM -0.51%

C[C@H](NC(=O)Cc1cc(F)cc(F)c1)C(=O)N[C@@H]1C(=O)N(C)c2ccccc2-c2ccccc21
inactive: 1 nM -2.68% | 8.33 nM -3.21% | 100 nM -6.27% | 833.33 nM -7.86% | 10000 nM -8.97%
